# MPTP inh – inhibitors of mitochondrial permeability transition pore; 360,000 compounds, 1.4% hits; isolated mouse mitochondria, Ca2+ swelling absorbance, 30 min; AID 602449; inhibition, % at 10 µM;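 active = inhibition of 50% or more, scaled per plate between neutral and stimulator controls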;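 also: 0% = DMSO wells given calcium and 100% = 1 mM EGTA wells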
# Mdm2 MdmX PPI – inhibitors of human Mdm2/MdmX interaction | 330,000 compounds, 3% hits | SaOS-2 split-luciferase Mdm2/MdmX complementation, luminescence | inhibition, % at 8 µM | O15151+Q00987;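 active = inhibition of at least 50% at 8 µM in the primary screen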
# Target sequence (O15151 whole entry, looked up): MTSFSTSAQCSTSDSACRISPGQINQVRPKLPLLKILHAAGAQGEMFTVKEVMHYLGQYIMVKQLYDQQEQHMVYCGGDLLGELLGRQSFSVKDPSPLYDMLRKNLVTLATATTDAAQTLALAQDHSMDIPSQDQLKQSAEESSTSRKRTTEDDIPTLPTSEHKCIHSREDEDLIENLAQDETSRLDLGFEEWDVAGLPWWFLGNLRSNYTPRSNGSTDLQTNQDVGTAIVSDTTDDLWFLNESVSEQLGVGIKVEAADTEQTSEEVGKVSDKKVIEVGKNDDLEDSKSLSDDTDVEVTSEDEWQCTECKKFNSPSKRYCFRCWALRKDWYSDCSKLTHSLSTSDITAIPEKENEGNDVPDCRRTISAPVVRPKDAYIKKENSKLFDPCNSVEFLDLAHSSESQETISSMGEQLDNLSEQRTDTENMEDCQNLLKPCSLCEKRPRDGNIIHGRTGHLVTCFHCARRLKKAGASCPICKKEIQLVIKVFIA
# Target sequence (Q00987 whole entry, looked up): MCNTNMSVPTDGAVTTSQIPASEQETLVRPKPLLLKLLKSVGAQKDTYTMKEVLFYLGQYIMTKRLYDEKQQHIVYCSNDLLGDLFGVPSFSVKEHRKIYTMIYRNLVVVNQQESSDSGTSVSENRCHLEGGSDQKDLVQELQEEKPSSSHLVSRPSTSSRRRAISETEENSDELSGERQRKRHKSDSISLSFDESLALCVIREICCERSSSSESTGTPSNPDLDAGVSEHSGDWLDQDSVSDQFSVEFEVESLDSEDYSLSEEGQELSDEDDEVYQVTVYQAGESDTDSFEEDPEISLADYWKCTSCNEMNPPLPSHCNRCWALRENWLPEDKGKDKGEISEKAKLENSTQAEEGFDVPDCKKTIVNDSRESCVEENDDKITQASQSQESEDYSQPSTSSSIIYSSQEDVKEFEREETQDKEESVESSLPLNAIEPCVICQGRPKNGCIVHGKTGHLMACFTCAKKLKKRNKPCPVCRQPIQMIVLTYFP
# tim10-1 inh – tim10-1 yeast growth inhibition | S. cerevisiae tim10-1 ts strain growth, BacTiter-Glo, 24 h | inhibition, % at 20 µM | 330,000 compounds, 2.2% hits | AID 463190;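 active = inhibition of at least 40%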;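 also: mutant grown at 25 °C; 0% = DMSO wells with yeast and 100% = wells holding no yeast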
# tim23-1 inh – growth inhibitors of tim23-1 mutant yeast | S. cerevisiae tim23-1 growth, BacTiter-Glo luminescence, 24 h | inhibition, % at 20 µM | 330,000 compounds, 1.3% hits | AID 463212;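 active = growth inhibition of the mutant yeast at or above 50%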;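 also: temperature-sensitive mutant grown at 25 °C; plate controls were DMSO-treated mutant yeast for no effect and medium wells lacking yeast for full effect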
# TIM10 inh – growth inhibitors of TIM10 yeast strain. S. cerevisiae TIM10 strain growth, BacTiter-Glo luminescence, 24 h. inhibition, % at 10 µM. 330,000 compounds, 1.4% hits. AID 463195;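 active = inhibition of 40% or more at the single tested concentration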;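 also: wild-type TIM10 isogenic control strain grown at permissive 25 °C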
# Mdm2-MdmX conf – human Mdm2/MdmX binding inhibition, confirmed. shares compounds with Mdm2 MdmX PPI. AID 489028. inhibition, % at 8 µM. luminescent assay. 10,000 compounds, 55% hits; in the data active = inhibition above about 40%
# Full FLuc ctr – counter-screen for Mdm2/MdmX inhibitors: full-length luciferase | AID 504607 | SaOS-2 full-length luciferase counterscreen, luminescence | 6,200 compounds, 77% hits | shares compounds with Mdm2 MdmX PPI | inhibition, % at 8 µM;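 active = mean inhibition at 8 µM reaching about 37%, which flags the compound as non-specific, limit read from the data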;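 also: p53-null SaOS-2 cells with luciferase driven by a doxycycline-inducible promoter; compound on cells about two nights before reading with doxycycline added after day one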
# An asterisk follows results filed as active; / = not tested or not shown. In the library only some 6.3% were active in any assay of this set; here they are far more common.
SMILES,MPTP inh,Mdm2 MdmX PPI,tim10-1 inh,tim23-1 inh,TIM10 inh,Mdm2-MdmX conf,others
CCOc1ccccc1/C=N\Nc1cnn(Cc2ccccc2)c(=O)c1Cl,1,53*,15,11,-19,24,
COc1ccccc1C(=O)/C=C/c1ccc(N2CCCCC2)c([N+](=O)[O-])c1,1,99*,39,34,22,37,Full FLuc ctr=70*
COc1ccc(C(=O)OCC(=O)c2c[nH]c3ccccc23)c(OC)c1,0,-82,-17,-13,4,/,
COc1c(OC)c(O)c2c(=O)cc(-c3c(O)cccc3O)oc2c1OC,2,11,-19,13,-13,/,
CN1CCC(NC(=O)c2cc(-c3cccc(Br)c3)nc3ccccc23)CC1,-2,66*,6,11,4,38,Full FLuc ctr=65*
CN(C)CCNc1nc2sc3c(c2c(=O)n1CCc1ccccc1)CCCCC3,-2,76*,3,-19,38,26,
COc1ccc(NC(=O)c2cc(-c3ccncc3)nc3ccc(Br)cc23)cc1OC,0,97*,8,-10,-10,11,
Cc1[nH][nH]c(=O)c1C(c1ccc(Br)cc1)c1c(C)[nH][nH]c1=O,0,-6,24,41,33,/,
CCOc1ccccc1C(=O)NCC(=O)NNC(=O)c1cccs1,-1,2,6,3,3,/,
CCN1C(=O)[C@H]2[C@@H](c3ccc(C)cc3)N[C@]3(CCCN(CCC(C)C)C3=O)[C@H]2C1=O,1,/,/,/,/,/,
CSCc1cc(C(=O)NCCN2CCOCC2)c(N)s1,1,/,/,/,/,/,
COc1ccc(C2c3c(ncn(CCCO)c3=N)Oc3ccc4ccccc4c32)cc1 (centres undefined),-4,81*,-13,11,2,70*,Full FLuc ctr=57*
CC1=C(C(=O)N(C(C)C)C(C)C)CC(CC(=O)NCCCCc2ccccc2)C(=O)N1Cc1ccc(C(C)(C)C)cc1 (centres undefined),-3,/,/,/,/,/,
COc1ccc(N2CCN(C(=O)Cn3cnc4c(cnn4-c4ccc(C)cc4)c3=O)CC2)cc1,-1,61*,-12,-9,-6,-7,
CCOC(=O)C1=C(C)NC(C)=C(C(=O)OC)C1c1cccc(Cl)c1Cl (centres undefined),0,30,35,49,17,/,
Cc1ccc(C(=O)O/N=C(\N)c2ccc(Br)cc2)cc1C,3,99*,36,21,21,83*,Full FLuc ctr=116*
COc1cccc(NC(=O)c2nc(S(C)(=O)=O)ncc2Cl)c1,4,96*,20,16,37,83*,Full FLuc ctr=60*
COc1ccc(C2c3ccc4ccccc4c3Oc3ncn(Cc4ccco4)c(=N)c32)cc1OC (centres undefined),0,85*,35,34,35,54*,Full FLuc ctr=67*
Cc1nc(Sc2nnnn2C)c2c3c(sc2n1)CCC3,-2,97*,15,24,-1,93*,Full FLuc ctr=63*
COc1ccc(NC(=S)NC(NC(C)=O)C(Cl)(Cl)Cl)c([N+](=O)[O-])c1 (centres undefined),4,18,4,3,7,/,
CCCC(=O)OC/C(O)=C(\C#N)c1nc2ccccc2[nH]1,-1,35,-5,12,7,/,
O=c1cc(-c2ccc(O)c(O)c2)oc2ccc3ccccc3c12,5,55*,8,-3,9,74*,Full FLuc ctr=131*
COc1ccccc1NC(=S)NCc1ccc2c(c1)cc(C)n2C,4,31,4,28,21,/,
CS(=O)(=O)c1ccc2nc(NC(=O)Nc3ccccc3F)sc2c1,1,-206,-6,-1,-9,/,
COc1ccc2[nH]c(-c3cccc(F)c3)cc(=O)c2c1,1,49,-17,-16,-13,/,
CNc1nc(Nc2ccc(Br)cc2)nc(N)c1[N+](=O)[O-],2,67*,10,-1,-1,-20,
Cn1c(N)c(N=O)c(=O)n(C)c1=S,-2,/,/,/,/,/,
CCOC(=O)[C@]12CCCC=C1N(Cc1ccccc1)C(=O)[C@H](CC(=O)NCc1ccccc1)C2,0,/,/,/,/,/,
CN(CC1CCN(CCc2cccc(C(F)(F)F)c2)CC1)C(=O)c1ccc(F)cc1,4,7,19,-11,12,/,
COc1ccc(C(=O)Nc2cccc(/C(C)=N\NC(=O)c3ccoc3C)c2)cc1OC,1,33,5,13,8,/,
